Source: PubChem (National Center for Advancing Translational Sciences (NCATS))
Tau FP inhib – qHTS for Inhibitors of Tau Fibril Formation, Fluorescence Polarization; actives 0.39% (n = 280,000); K18 P301L tau heparin fibrillization, Alexa594 FP, 6 h; Microtubule-associated protein tau (Homo sapiens), P10636; Potency, µM (top dose mostly 57.7 µM), inactives show at the top dose activity, negative = inhibition, usual class: inhibitors; further: potency means the concentration at half of the fitted maximal effect; nearly all actives have a fitted effect of over 55% in size
Target sequence (P10636 561-689 P618L limits assumed): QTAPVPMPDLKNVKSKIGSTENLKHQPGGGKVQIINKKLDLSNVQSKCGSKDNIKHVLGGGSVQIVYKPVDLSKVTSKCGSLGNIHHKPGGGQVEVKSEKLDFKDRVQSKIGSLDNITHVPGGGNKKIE
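Steps: dispense K18 P301L tau (15 uM plus 0.24 uM Alexa 594 tracer, final) in pH 7 sodium acetate; add compound; add heparin (20 uM final); incubate 6 hr, 37 C; add ThT (30 uM final); after 1 hr ambient, read FP.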
Coupling enz – qHTS Assay for Inhibitors of Fructose-1,6-bisphosphate Aldolase from Giardia Lamblia: Coupling assay counterscreen. coupling enzyme system counterscreen, AmpLite Red fluorescence. activity change, negative = inhibition, % at 58.2 µM, hits read low. actives 0.67% (n = 290,000). AID 2472, 2010; in the data active means activity change below about -30%
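Counterscreen lacking aldolase: glyceraldehyde-3-phosphate coupling-enzyme reagent preincubated 10 min at RT with compound (at 57.5 uM final), then substrate/coupling system with AmpLite Red added; fluorescence read at 525/598 nm after 20 min RT.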
Sfp PPTase inh – qHTS Assay for Inhibitors of Bacillus subtilis Sfp phosphopantetheinyl transferase (PPTase). AID 1490, 2009. 4'-phosphopantetheinyl transferase ffp (Bacillus subtilis), Q9F4F7. Potency, µM, without a hit: largest response in the series, negative = inhibition, usual class: inhibitors. Biochemical Sfp PPTase activity, qHTS. actives 3.5% (n = 310,000);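 further: the enzyme is Sfp with the accession as filed and its product quenches rhodamine fluorescence; potency means the concentration at half of the fitted maximal effect; 0% = enzyme reaction without inhibitor and -100% = no enzyme wells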
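Fluorescence-quenching assay with 15 nM Sfp, 5 uM rhodamine-CoA and 12.5 uM BHQ-2-labelled ybbR peptide in pH 7.6 Hepes/MgCl2 buffer. Enzyme was pre-incubated with compound for 15 min at room temperature. Rate was taken from the 30-min fluorescence change (525/598 nm).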
G9a inh – qHTS Assay for Inhibitors of Histone Lysine Methyltransferase G9a | G9a H3K9 monomethylation, AlphaScreen, 2 h | Potency, µM (titrated, usually from 102 µM), for the others: top-dose activity, negative = inhibition, usual class: inhibitors | actives 8.8% (n = 350,000) | AID 504332, 2011; further: potency means the concentration at half of the fitted maximal effect; nearly all actives have a fitted effect of over 75% in size
Target sequence (Q96KQ7 913-1193 limits assumed): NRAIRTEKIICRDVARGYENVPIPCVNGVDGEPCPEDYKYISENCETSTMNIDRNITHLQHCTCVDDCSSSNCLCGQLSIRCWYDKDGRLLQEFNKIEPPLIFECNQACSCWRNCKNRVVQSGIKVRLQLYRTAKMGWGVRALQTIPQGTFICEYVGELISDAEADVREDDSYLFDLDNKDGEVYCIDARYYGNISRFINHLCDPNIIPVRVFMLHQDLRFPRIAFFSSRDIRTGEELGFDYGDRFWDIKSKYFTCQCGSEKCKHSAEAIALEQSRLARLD
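Quantitative HTS format: methyltransferase activity on a biotin-tagged H3K9 peptide is measured by AlphaScreen, using a rabbit anti-monomethyl-H3K9 antibody with streptavidin donor and anti-IgG acceptor beads. Final levels are 20 nM enzyme, 500 nM peptide, 20 uM SAM; 2 h RT.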
Tau fluor cs – Counterscreen qHTS for Inhibitors of Tau Fibril Formation, Fluorescence Polarization; actives 0.93% (n = 280,000); AID 1463, 2008; Potency, µM (series often up to 57.7 µM), inactives show at the top dose activity change, negative = decrease; tau K18 P301L Alexa594 fluorescence, heparin fibrillization; further: potency means the concentration at half of the fitted maximal effect; nearly all actives have a fitted effect of over 55% in size
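Human tau K18 P301L (15 uM unlabeled, 0.24 uM Alexa 594-labeled) in 100 mM sodium acetate pH 7 with 20 uM heparin, 6 hr at 37 C. ThT 30 uM added, 1 hr ambient; Alexa 594 FP and total fluorescence read at 555/632 nm.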
Tau fibril ThT – qHTS for Inhibitors of Tau Fibril Formation, Thioflavin T Binding | recombinant tau K18 P301L, heparin-induced fibrillization, ThT fluorescence | Potency, µM (doses to about 57.4 µM), for inactives: at the highest dose activity, negative = inhibition, hits mostly inhibitors | actives 2.1% (n = 270,000) | Microtubule-associated protein tau (Homo sapiens), P10636; further: potency means the concentration at half of the fitted maximal effect; nearly all actives have a fitted effect of over 55% in size
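Fibril formation assay: tau K18 P301L at 15 uM with trace Alexa 594 label, heparin inducer 20 uM, pH 7 sodium acetate buffer, 37 C for 6 hr; endpoint ThT signal.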
* marks the source's active call; other numbers are inactive results; u = inconclusive; x = no result shown; [ ] = remark or other dose. Compounds with a hit are over-represented: about 11% of the library has one in this group of screens. Unless noted, the call rests on the fitted dose curve; in most records, active means well fitted curve in the direction sought with a large enough effect; inconclusive means small, poorly fitted or top-dose-only effect, or another doubt; inactive means no such curve, though single readings can be large; an effect the other way counts as inactive or inconclusive. Unless noted, on the % scale 0 is the no-effect control and ±100 the full control effect.

SMILES	Tau FP inhib	Coupling enz	Sfp PPTase inh	G9a inh	Tau fluor cs	Tau fibril ThT
C#C[C@@]1(OC(C)=O)CC[C@@H]2[C@@H]3CCC4=C[C@@H](OC(C)=O)CC[C@H]4[C@H]3CC[C@]21C	x	-1	-12%	17%[21.5 µM]	x	x
O=c1cc(-c2ccc(O)c(O)c2)oc2ccccc12	u	-20	-59%	u	u	18µM*
COc1ccc(OCC(=O)OC2CCN(C)CC2)cc1	-6%	2	-3%	u	0%	-4%
COc1ccccc1NC(=S)N(Cc1ccco1)Cc1cc2ccc(C)c(C)c2[nH]c1=O	u	0	50µM*	9%[59 µM]	-7%	-3%
Fc1ccc(C[n+]2csc3ccccc32)cc1	u	-2	45µM*	u	-21%	u
O=C1/C(=C/Nc2cccc([N+](=O)[O-])c2)CCc2ccccc21	9%	-9	u	u	u	14µM*
O=C(c1cccc(F)c1)N1CCC2(CCCN(Cc3nccs3)C2)CC1	x	2	19%	2%[12.7 µM]	x	x
CCOc1ccccc1CNC(=O)CCCc1cn(C)c2ccccc12	2%	0	8%	50µM*	-21%	-19%
O=C1NCCCc2c1oc1cc(Br)c(O)c(Br)c21	5%	2	-13%	50µM*	2%	u
CCOC(=O)N1CCC(NC(=O)CCCN2C(=O)CSc3ncccc32)CC1	1%	3	9%	14%[59 µM]	6%	-1%
COc1ccccc1-c1nc(NC2CC2)c2ccccc2n1	x	4	-5%	5%[0.501 µM]	x	x
COc1ccc(C2(C)NC(=O)N(CC(=O)Nc3c(C)n(C)n(-c4ccccc4)c3=O)C2=O)cc1 (stereo not given)	x	x	x	56µM*	x	x
CC(C)S(=O)(=O)C1=NSC2=NC(=O)/C(=C\c3ccc(-c4cccc(C(=O)O)c4)o3)C(=N)N21	10%	15	14µM*	40µM*	17%	17%
C=CCN1C(=O)/C(=C2\SC(N3CCOCC3)=NC2=O)c2cc(Br)ccc21	9%	1	-6%	u	-27%	16µM*
S=C(Nc1cc(Cl)ccc1Cl)Nn1cnnc1	-8%	6	18µM*	7.9µM*	-11%	x
Cc1c(C(=O)NCc2ccccc2)oc2c1-c1[nH]ncc1CC2	1%	x	x	u	-5%	-7%
CCNc1nc(NCC)nc(N/N=C/c2ccc(N(C)C)cc2)n1	-3%	3	25%	50µM*	-23%	u
Cc1ccc(C)c(S(=O)(=O)c2nnn3c2nc(NC(C)C)c2sccc23)c1	-15%	x	x	-29%[59 µM]	-24%	2%
NCC(=O)Nc1ccc(Cl)cc1C(=O)c1ccc[nH]1	16%	2	17%	25µM*	u	-5%
CC(=O)c1cccc(NC(=O)c2onc(C)c2Cl)c1	4%	6	26%	-24%	-14%	-13%
Cc1ccccc1NC(=O)CCS(=O)(=O)c1ccc(Br)s1	x	4	6%	45µM*	x	x
Cc1c2ccccc2c(C)c2c1ccc1ccccc12	x	x	x	300%[59 µM]	x	x
CC1CCc2[nH]c3ccc(C(=O)N(C)CC(=O)Nc4ccc(F)cc4)cc3c2C1 (stereo not given)	x	x	2%	u	x	x
Cc1ccc(-c2cnn(-c3ccccc3)c2N)cc1	x	-2	14%	4%	x	x
O=C1CN(C(=O)COC(=O)/C=C/c2ccc(OC(F)F)cc2)c2ccccc2N1	u	4	-6%	-8%[59 µM]	-3%	7%
SMILES	Tau FP inhib	Coupling enz	Sfp PPTase inh	G9a inh	Tau fluor cs	Tau fibril ThT
CC1Sc2ccc(S(=O)(=O)CCC(=O)Nc3ccccn3)cc2NC1=O (stereo not given)	x	1	7%	15%	x	x
O=C(c1ccc2c(=O)n3c(nc2c1)CCCCC3)N1CCN(c2cccc(Cl)c2)CC1	x	0	7%	-5%[12.7 µM]	x	x
CCCCc1n[nH]c(=S)n1Cc1ccc(Cl)cc1	-1%	5	-13%	3.5µM*	-11%	-6%
CC(CS(=O)(=O)c1cccc2cccnc12)N1CCCCC1 (stereo not given)	7%	-5	-7%	25µM*	-1%	u
Cc1ccccc1NC(=O)Cc1nc(COC(=O)c2ccc(S(C)(=O)=O)c([N+](=O)[O-])c2)cs1	x	x	x	-4%[2.33 µM]	x	x
CC(C)(C)NC(=O)NC(=O)C[n+]1ccc(Cc2ccc([N+](=O)[O-])cc2)cc1	x	-25	-5%	-15%[2.33 µM]	x	x
COC(=O)C(C)Sc1nnc2n(-c3cccc(C)c3)c(=O)c3c4c(sc3n12)CCCC4 (stereo not given)	1%	7	-9%	25µM*	8%	-1%
Cc1ncc(CN2CCCC(C(=O)Nc3ccc(-n4ccnc4C)cc3)C2)cn1 (stereo not given)	x	1	8%	20%	x	x
CC1CC(C)CN(C(=O)c2ccc3c(c2NCCO)C(=O)c2ccccc2C3=O)C1 (stereo not given)	10%	-2	-20%	28µM*	u	18µM*
COc1ccc(/C(O)=C2/C(=O)C(=O)N(CCCN3CCOCC3)C2c2ccc(OC)cc2)cc1 (stereo not given)	x	11	-2%	x	x	x
COc1ccc2c(c1)C(=O)/C(=C/C=C/c1ccccc1)CC2	6%	-3	-13%	32µM*	11%	18%
CC(=O)Nc1ccc(NC2=C(Cl)C(=O)c3ccccc3C2=O)cc1	10µM*	-1	-4%	-90%	2.2µM*[quencher]	2µM*
COc1cccc(CNC(=O)Cc2ccc(S(=O)(=O)N3CCOCC3)s2)c1	x	x	x	-7%	x	x
O=C(NCc1cccnc1)c1ccc2c(c1)N(Cc1ccccc1)CCS2	8%	-4	50µM*	x	u	u
COc1ccc(NC(=S)Nc2cc(C)[nH]n2)cc1Cl	-7%	2	u	1.3µM*	8%	x
Clc1ccc(SCCCCN2CCOCC2)cc1	-4%	1	-36%	4µM*	0%	-7%
COc1ccccc1C(=O)N/N=C(\C)CC(=O)Nc1ccc(Nc2ccccc2)cc1	x	4	-3%	40µM*	x	x
CCCCN(C)C(=O)c1ccc2c(c1)N(Cc1ccc(F)cc1)C(=O)c1ccccc1S2(=O)=O	-3%	x	x	-23%[59 µM]	u	u
C/C=C/CSc1nc2c(c(=O)[nH]c(=O)n2C)n1Cc1ccc(C)cc1	2%	1	u	4.5µM*	10%	1%
Cc1ccc(C)c(C(=O)c2c(N)c(-c3nc(-c4ccc5c(c4)OCO5)cs3)c3ccccn23)c1	14%	x	x	14%[59 µM]	u	u
